Data reported in ChEMBL document CHEMBL3988442, “University of Dundee, Small-Polar-MMV Screening Library” (2021).
Among all 48,000 compounds or so, about 13,000 (27%) showed an effect of 50% or more. The list shows a part of the results.

tested on: Wolbachia pipientis; assay: Anti-Wolbachia Cell-Based Screen; assay type: functional; parameters: scale not given: in the data most compounds retested in dose-response had high values; details: 5 µM

| SMILES | Percent Effect [%] |
| --- | --- |
| Cc1nc([C@@H]2C[C@@H]3CCN(C(=O)c4ccnnc4)C[C@H]3O2)sc1C | 3.729 |
| N#Cc1ncn(CCC(=O)Nc2ccccc2F)n1 | 141.3 |
| COC1CCCN(C(=O)NCc2ccc(C(=O)N(C)C(C)C)cc2)C1 (stereo not drawn) | -8.588 |
| Cc1cc2n(n1)CC(CNCc1cnn(-c3ccccc3)c1)CN2 (stereo not drawn) | -14.73 |
| CCN(CC)CCNCC1CCOC(C)(C)C1 (stereo not drawn) | 101.9 |
| Cc1ccc(NC2CCN(C(=O)Cc3cccc(F)c3)CC2)nn1 | 5.367 |
| c1cnnc(N2CCCC2CNc2ncnc3c2CCC3)c1 (stereo not drawn) | 2.71 |
| COc1ccccc1Oc1ncccc1CNC(=O)CN1CCCC1=O | -22.72 |
| Cc1nnc(SCC(=O)N2CCc3[nH]nc(C4CCC4)c3C2)o1 | -25.51 |
| O=C(c1cocn1)N1C[C@@H]2COC[C@]2(COc2cccnc2)C1 | 92.15 |
| O=C(NCCNc1ncccn1)c1ccc(OCc2ccccc2)nc1 | -6.041 |
| CC(C)(C)N1CC(c2ncc(-c3ccc4c(c3)OCCO4)[nH]2)CC1=O (stereo not drawn) | -4.995 |
| COc1cccc(S(=O)(=O)Cc2cc(C)on2)c1 | -2.252 |
| CS(=O)(=O)CCCN1CCN(C(C#N)c2ccccc2)CC1 (stereo not drawn) | 95.09 |
| Cn1cccc1C(=O)N1CCCC2(CCCN2S(C)(=O)=O)C1 (stereo not drawn) | 2.477 |
| COc1ccc(CN2CC[C@H]3[C@H](CO[C@H]3CNC(=O)N(C)C)C2)cc1.O=C(O)C(F)(F)F | 1.388 |
| CSc1ccccc1C(C(=O)O)N1CCN(Cc2ccccn2)CC1 (stereo not drawn) | 5.13 |
| CCOCCn1nc(C)cc1C(=O)N1CC[C@@](O)(COC)C(C)(C)C1 | 0.9121 |
| Cc1ccc(NC(=O)Cn2ccc3c(=O)n(C)ccc32)cc1F | 136.8 |
| Cc1cnn(CC2CCCN2C(=O)c2ccccc2-n2cccn2)c1 (stereo not drawn) | 86.06 |
| Cc1cccc(C2(C(=O)NS(=O)(=O)c3cnn(C)c3)CCCC2)c1 | -9.611 |
| Cc1cc(CN2CCC(CNC(=O)CN3CCCCCC3)C2)[nH]n1 (stereo not drawn) | 4.399 |
| O=C(c1cscn1)N1CCC2(CCCN(CCOc3ccccc3)C2)C1 (stereo not drawn) | 112 |
| COCC(=O)N1CCC(C)(c2cc(O)[nH]n2)CC1 | 115.4 |
| Cc1nc[nH]c1CN(C)CC1CCCN(CCc2ccc(Cl)cc2)C1 (stereo not drawn) | -5.725 |
| COc1ccccc1-n1c(CC(C)C)nnc1SCC(=O)O | -51.76 |

| SMILES | Percent Effect [%] |
| --- | --- |
| Fc1ccc(C2CN(CCc3ccncc3)CCO2)cc1 (stereo not drawn) | 89.73 |
| Cc1nnc2n1CCN(C(=O)c1cc3cc(F)ccc3[nH]1)C2 | 87.27 |
| Cc1occc(=O)c1OCc1noc(C(=O)NC(C)C)n1 | 81.24 |
| CCOc1cc(F)ccc1NC(=O)NCC(c1cnn(C)c1)N(C)C (stereo not drawn) | 4.743 |
| CC(C)n1cc(S(=O)(=O)NCCc2nnc3ccccn23)cn1 | -12.48 |
| COCC(=O)N1CCC2(C1)c1ccccc1S(=O)(=O)N2C (stereo not drawn) | 99.03 |
| Cc1c(Br)cccc1CSc1nnc(CO)n1C | 11.11 |
| CSCCCN1C[C@H]2CC[C@@H]1CN(Cc1[nH]cnc1C)C2 | 27.65 |
| Cc1ccccc1C(Nc1ncnc2c1CCNC2)c1ccccc1 (stereo not drawn) | 93.65 |
| CSc1cccc(CN(C)C(=O)Nc2nc(C)n(C)n2)c1 | 2.052 |
| Cc1cc(CNc2ccnn2C)ccc1-n1cncn1 | 1.687 |
| CC(O)CN1CCN(Cc2cccc(C(=O)N(C)C)c2)CC1 (stereo not drawn) | -11.87 |
| Cc1cc(CN2CCC(C3CCN(Cc4cccnc4)CC3)C2)[nH]n1 (stereo not drawn) | -58.7 |
| Cc1nccc(N2CCC(=O)N(Cc3ccc(F)cc3)C(C(C)C)C2)n1 (stereo not drawn) | -4.712 |
| CC(C)C(C(=O)O)c1cccc(Cl)c1 (stereo not drawn) | -23.59 |
| CCc1cnc(CNc2cccc3c2CCN(S(=O)(=O)CC)C3)o1 | -1.845 |
| CC(=O)N[C@@H]1CN(Cc2nnc(-c3ccccc3)o2)C[C@H]1C(C)C | 0.5134 |
| CC1=N[C@@]2(CC[C@@H]3CN(S(=O)(=O)CC(C)C)C[C@@H]32)C(=O)N1C | 16.54 |
| O=C(C1CCCO1)N1CCc2ncnc(NC3CCC3)c2CC1.O=C(O)C(F)(F)F (stereo not drawn) | 103.9 |
| O=C(Nc1cccc(C(F)(F)F)c1)N1CCN(CCn2ccnc2)CC1 | 2.864 |
| COc1ccc(Br)cc1CCC(=O)N1CCC(O)CC1 | -2.628 |
| CCC[C@H]1CN(Cc2ccc(N(C)C)nc2)C[C@@H]1NC(=O)CCOC | -4.276 |
| O=C1N(c2ccsc2)CCC12CCCN(c1ncc(F)cn1)C2 (stereo not drawn) | 91.96 |
| CCOCCN1Cc2cnn(C)c2C(COCC)C1.O=C(O)C(F)(F)F.O=C(O)C(F)(F)F (stereo not drawn) | -55.01 |
| NC(=O)C1CCN(C(=O)C2SCCc3sccc32)CC1 (stereo not drawn) | -9.27 |
| CS(=O)(=O)N1CCO[C@@H]2CCN(Cc3ccncc3)CC[C@H]21.O=C(O)C(F)(F)F.O=C(O)C(F)(F)F | 114.1 |

| SMILES | Percent Effect [%] |
| --- | --- |
| Cc1ccccc1CNC(=O)N1C[C@H]2C[C@H](C(=O)N(C)C)[C@@H](C1)O2 | -3.016 |
| Cn1ccnc1C(O)c1ccccc1N1CCN(Cc2cccs2)CC1 (stereo not drawn) | 123.9 |
| O=C(NC[C@@H]1C[C@@H]2CN(C(=O)CO)C[C@H]2O1)c1ccsc1 | 119.3 |
| Cn1cc(CN2CC(C(=O)Nc3ccccc3)C3(CCOCC3)C2)cn1.O=C(O)C(F)(F)F (stereo not drawn) | 0.729 |
| CC(C)(C)C(=O)N1CCC(c2nc(O)cc(-c3ccncc3)n2)CC1 | 112.4 |
| Cc1ncc(C(=O)N2CCCC(Cc3nccs3)C2)cn1 (stereo not drawn) | 96.26 |
| CCCn1[nH]cc/c1=N\C(=O)CN1CCCC1Cn1cccn1 (stereo not drawn) | -1.433 |
| CC(=O)c1cccc(-c2c[nH]c(C)n2)c1 | -8.634 |
| CN(C)CC(=O)N1Cc2cc(N(C)C)ccc2C1c1cnco1 (stereo not drawn) | -12.83 |
| Cc1cc(=O)[nH]c(CCNC(=O)C(c2ccc(F)cc2)N(C)C)n1 (stereo not drawn) | 1.632 |
| CC(=O)N1CCN(C(=O)NCc2csc(Br)c2)CC1 | 1.629 |
| CCc1ccc(C(=O)N2CC[C@](C)(O)[C@H](C)C2)[nH]1 | -16.61 |
| CCc1ccc(-c2cn(CCSc3ncn[nH]3)nn2)nc1 | 2.471 |
| CC(Cn1cccn1)NCC(=O)NC1(C#N)CCCCC1 (stereo not drawn) | 4.138 |
| COCCn1c2c(ccc1=O)CC(NCc1cccnc1OC)CC2.O=C(O)C(F)(F)F.O=C(O)C(F)(F)F (stereo not drawn) | 97.75 |
| COCCN1CC(=O)c2sc(NCc3ccccc3)nc2C1 | 105.3 |
| CC(C)n1cnc2c1C(C(=O)NCCO)N(Cc1ccccc1)CC2.O=C(O)C(F)(F)F (stereo not drawn) | 2.168 |
| COc1ccccc1[C@@H]1CN(C(=O)c2csc(C)n2)C[C@H]1C(=O)O | -8.955 |
| c1ccc(-c2nnc3ccc(N4CCC5(CCOC5)C4)nn23)cc1 (stereo not drawn) | -13.9 |
| N#Cc1ccc(NCc2cccnc2N2CCC(C(N)=O)CC2)cn1 | 11.59 |
| CC(=O)Nc1nc(C(=O)N2CCC(Nc3cccnn3)CC2)cs1 | -3.618 |
| Cc1cc(-c2cnn(CCNC(=O)c3snnc3C)c2C2CC2)on1 | 141.4 |
| O=C1CCC(C(=O)N(Cc2ccsc2)CC2CCCO2)=NN1 (stereo not drawn) | 39.45 |
| CC(C)CCN1CC[C@H](c2nnc(Cc3c[nH]c4ccccc34)o2)C1 | -3.447 |
| CCOc1cc(CNC(=O)NCc2nc(C)c(C)s2)ccn1 | -14.7 |
| CC(C(=O)NCc1ccc(-n2cncn2)nc1)S(C)(=O)=O (stereo not drawn) | -11.84 |

| SMILES | Percent Effect [%] |
| --- | --- |
| CNS(=O)(=O)CC(=O)NC(C)Cc1ccc(-c2ccccc2)cc1 (stereo not drawn) | -4.402 |
| COc1ncccc1CNC(=O)c1c[nH]c(=O)c(Br)c1 | -2.261 |
| CC(C)C(=O)N1CCC2(CCN2CC2CC2)C1.O=C(O)C(F)(F)F (stereo not drawn) | -2.181 |
| Cc1cc(C(=O)N2CC[C@H]3[C@@H]2CCC(=O)N3c2ccccc2)no1 | -22.73 |
| COc1cccc(CNC(=O)CCC2=Nc3ccccc3S(=O)(=O)N2)c1 | 114.6 |
| CN(C)c1ccccc1C(=O)N1C[C@@H](CN2CCC(O)CC2)[C@@H](CO)C1 | -115.2 |
| CC(C)=CCC1(CO)CCCN(S(C)(=O)=O)C1 (stereo not drawn) | -9.202 |
| CC(C)(CN1CCCC1)CN1CCC(Cn2cc(C3CC3)nn2)CC1 | 12.62 |
| CC(C1CCN(Cc2ccc(N(C)C)nc2)CC1)N1CCOCC1 (stereo not drawn) | 11.4 |
| Cc1cc(C(=O)NCc2ccnc(N(C)C)c2)c(C)o1 | 4.439 |
| O=C(NCc1ccccc1)N1CCc2ncnc(NC3CC3)c2CC1 | 108.7 |
| O=C(NCC1CCCO1)c1nc2c(s1)CCCN2C(=O)C1CC1 (stereo not drawn) | 108.2 |
| CC(C)Nc1ncnc2c1CCN(C(=O)NCc1cccc(F)c1)CC2 | 86.35 |
| O=C(NCc1cccs1)NCC1(O)CCc2ccccc2C1 (stereo not drawn) | -8.141 |
| Cc1cccc(C)c1OCCNC(=O)CNC(=O)C1CCCC1 | -3.994 |
| O=C(CN1CCOc2ccc(Cl)cc21)NCc1ncc[nH]1 | -5.45 |
| CCOc1c(Br)cc(CNC(C)c2nnc3n2CCC3)cc1OC (stereo not drawn) | -3.79 |
| CC(NC(=O)CN1C=Nc2ccccc2S1(=O)=O)c1ccccc1 (stereo not drawn) | 1.961 |
| CC(C)CC(C)(CNC(=O)c1cnccn1)NC(=O)c1cnccn1 (stereo not drawn) | 15.43 |
| Cn1ccc(CNC(=O)N2CCCC3(C2)OCCO3)c1 | -4.368 |
| CC1(C)CN(S(=O)(=O)N2CCCC2)CC1c1ccccc1 (stereo not drawn) | -16.61 |
| CCOCCCNc1nc(CS(=O)(=O)c2ccccc2)cs1 | -0.3734 |
| NCc1ccc(Oc2cccc(Cl)c2Cl)cc1 | -2.508 |
| COCC(NC(=O)NCc1cccc(C#N)c1)c1ccco1 (stereo not drawn) | -16.03 |
| CN1CCCCC12Cc1ccccc1CN(C(=O)c1ccccc1)C2 (stereo not drawn) | 117.9 |
